Screening data deposited in PubChem by National Center for Advancing Translational Sciences (NCATS).
TDP1 cell noCPT: qHTS for Inhibitors of human tyrosyl-DNA phosphodiesterase 1 (TDP1): qHTS in cells in absence of CPT | 420,000 tested, 15% active | DT40 Tdp1-/- hTDP1 cells, no CPT, ATP luminescence, 48 h | Potency, µM (top dose mostly 46.2 µM), for inactives: top-dose activity change, negative = growth inhibition, usual class: inhibitors | AID 686978, 2013; further: potency means the concentration at half of the fitted maximal effect; nearly all actives have a fitted effect of over 55% in size
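A cellular qHTS used chicken DT40 cells lacking endogenous Tdp1 but carrying stably transfected human TDP1. Compounds were applied without camptothecin, and cell growth kinetics were judged by ATP-dependent luminescence after ≥48 hr.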
HT1080 IDH1KD tx: kills HT-1080 cells with IDH1 knockdown; HT-1080 IDH1 knockdown viability, ATP luminescence, 48 h; Potency, µM (doses to about 46.1 µM), for the others: top-dose activity, negative = toxicity, hits mostly cytotoxic; 360,000 tested, 2% active;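 further: potency means the concentration at half of the fitted maximal effect; 0% = DMSO wells and -100% = cell-free medium wells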
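Using the IDH1-knockdown HT-1080 line run in the same batch and compound series as the NT line, viability after 48 h at 37 °C was determined by CellTiter-Glo luminescence and expressed as % activity.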
uPA generation: inhibitors of cell surface uPA generation | cell surface uPA generation assay, qHTS | Potency, µM (series often up to 38.3 µM), inactives show at the top dose activity change, negative = inhibition, most hits filed as inhibitors | 330,000 tested, 0.31% active | AID 540303; active means well fitted inhibition curve with a large enough effect; inconclusive means small, poorly fitted or top-dose-only effect; inactive means no such curve, though single readings can be large or run the other way; tested in mouse RAW 264.7 cells; further: potency means the concentration at half of the fitted maximal effect; nearly all actives have a fitted effect of over 55% in size
TDP1 cell CPT: DT40-hTDP1 cell growth loss with CPT. chicken DT40 Tdp1-/-;hTDP1 cells + 20 nM CPT, ATP luminescence, 48 h. Potency, µM (doses to about 46.2 µM), for the others: top-dose activity change, negative = growth inhibition, actives largely listed as inhibitors. 420,000 tested, 12% active. AID 686979; further: potency means the concentration at half of the fitted maximal effect; nearly all actives have a fitted effect of over 55% in size
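Chicken DT40 Tdp1-/- cells stably complemented with human TDP1 were seeded at 400 cells/well in medium containing 20 nM camptothecin, exposed to pin-transferred compounds, and grown at 37 °C for at least 48 hr. Viability was read as ATP luminescence.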
HT1080-NT tox: kills 2HG-producing HT-1080-NT fibrosarcoma cells. HT-1080-NT fibrosarcoma viability, CellTiter-Glo ATP luminescence, 48 h. Potency, µM (top dose mostly 46.1 µM), for the others: top-dose activity, negative = less viability, hits mostly cytotoxic. 360,000 tested, 1.6% active;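 further: NT is the 2HG producing partner of a matched IDH1 knockdown line; potency means the concentration at half of the fitted maximal effect; 0% = DMSO-treated cells and -100% = media-only wells without cells; nearly all actives have a fitted effect of over 55% in size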
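HT-1080-NT fibrosarcoma cells (2HG-overproducing), 750 cells/well in RPMI with 5% FBS, dosed after 2 h and incubated 48 h at 37C. CellTiter-Glo luminescence normalized to DMSO and no-cell wells; concentration-response curves fitted and classed.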
IL-1B inflam inh: blocks inflammasome-driven IL-1 beta release; 360,000 tested, 4.7% active; THP-1 LPS/ATP IL-1B secretion, AlphaLISA, 16 h; stronger effect = lower value; activity change, % at 57.5 µM; in the data active means activity change below about -50%; inconclusive means mostly about -30% to -49%
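Secreted IL-1B measured by AlphaLISA bead assay after 16 h compound exposure of THP-1 cells; compounds (final up to 57.5 uM) added 1 h before LPS (250 ng/mL) and ATP (1.25 mM) stimulation; lower signal means less secretion.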
The depositor's hits bear a star; ? = inconclusive; . = no result given; ! = a repeat was not active; [ ] = another dose, or the depositor's remark. The list is not random: actives were taken first. Their share in the collection is about 19%. Unless noted, the call rests on the fitted dose curve; in most records, active means well fitted curve in the direction sought with a large enough effect; inconclusive means small, poorly fitted or top-dose-only effect, or another doubt; inactive means no such curve, though single readings can be large; an effect the other way counts as inactive or inconclusive. Unless noted, on the % scale 0 is the no-effect control and ±100 the full control effect.

SMILES | TDP1 cell noCPT | HT1080 IDH1KD tx | uPA generation | TDP1 cell CPT | HT1080-NT tox | IL-1B inflam inh
Cn1c(=O)c2c(nc(SCc3cccnc3)n2Cc2ccccc2)n(C)c1=O | ? | -22% | -4% | ? | -22% | -2
CCCCn1c(-c2csc(CC)c2)n[nH]c1=S | ? | 8% | 8% | 21µM* | 1% | 16
Cc1cc(Sc2nnc(/N=C/N(C)C)s2)c2ccccc2n1 | 7.3µM* | 18µM* | ? | 5.8µM* | 15µM* | -89*
Cc1ccc(S(=O)(=O)N(CC(=O)NCc2cccnc2)c2ccc(F)cc2)cc1 | 18µM* | 14% | 1% | -25% | 0% | 7
Cc1ccc(S(=O)(=O)NC(=O)Cn2nnc(-c3ccccc3)c2COc2ccc3ccccc3c2)cc1 | -5% | 0% | . | 0% | -6% | 18
O=C1C=C(NCc2ccccc2)CCC1 | 9% | 1% | 11% | -4% | 8% | 0
Cc1ccc(/C([O-])=C(/C(=S)NCc2ccccc2)[n+]2cccc(CO)c2)cc1[N+](=O)[O-] | -7% | 1% | -1% | -2% | 0% | -12
Cc1c(F)cccc1NS(=O)(=O)c1ccc2c(c1)n(C)c(=O)c(=O)n2C | -26% | -1% | -1% | -8% | -3% | -6
COc1ccc(/C=C2\SC(=S)N(CCC(=O)N3CCCCC3CCO)C2=O)cc1 (configuration not stated) | ? | -2% | -17% | ? | 1% | -9
S=C1NC(c2ccccc2)=CC(c2ccccc2)N1 (configuration not stated) | 29µM* | -5% | -1% | ? | 3% | -12
Cc1noc(C)c1C(=O)OCC(=O)Nc1ccccc1C(=O)NC(C)c1ccccc1 (configuration not stated) | 21µM* | -2% | 11% | 29µM* | -22% | -10
N[C@@H](Cn1cc(F)c(=O)[nH]c1=O)C(=O)O | 0% | . | . | 4% | . | .
COc1ccc(-c2csc(C(O)c3ccc(F)c(OC)c3)n2)cc1 (configuration not stated) | 15µM* | -20% | . | 13µM* | ? | -4
COc1cc(SC)ccc1C(=O)N1CCCc2ccccc21 | ? | -8% | -17% | ? | ? | 8
Cc1cccc(N(C(=O)c2cnc3n(c2=O)CCS3)C2CCCCC2)c1 | ? | -5% | . | 12µM* | -7% | 6
O=C(NCc1ccc(Cl)cc1)c1cc2cccc3c2n1CCS3 | 16µM* | . | . | ? | . | .
CCN(CC(=O)Nc1ccccc1C(F)(F)F)C(=O)c1ccc2c(c1)NC(=O)C(C)S2 (configuration not stated) | ? | -19% | . | ? | -21% | 20
COc1ccccc1-c1nnc2sc(-c3cnccn3)nn12 | -25% | 9% | 9% | -22% | 8% | 22
CCN(CC)c1ccc2c(Cl)cc(=O)oc2c1 | -29% | -2% | -11% | 23µM* | 3% | -27
CSc1ccc(/C=N/NC(=O)CNc2cccc3ccccc23)cc1 | 6% | -2% | 1% | -3% | -9% | 25
CC(C)(C)NC(=O)C(c1ccc(C(F)(F)F)cc1)n1c(=O)c(-c2cc3ccccc3[nH]2)nc2ccccc21 (configuration not stated) | ? | 21µM* | . | ? | ? | 150
CCOc1ccc(NC(=O)COC(=O)C23CC4CC(CC(C4)C2)C3)c([N+](=O)[O-])c1 | ? | -3% | -5% | 18µM* | 1% | 12
Cc1cc(C)c(CC(=O)c2ccccc2)c(C)c1 | ? | 12% | -3% | -28% | 5% | 13
CC(C)(C)c1cc(CCC(=O)NCc2ccccn2)cc(C(C)(C)C)c1O | -18% | -1% | ? | ? | 1% | 15
COc1ccc(C)cc1NC(=O)CN1C(=O)COc2ccc(S(=O)(=O)N3CCCCCC3)cc21 | ? | -7% | 0% | ? | -12% | -54*
SMILES | TDP1 cell noCPT | HT1080 IDH1KD tx | uPA generation | TDP1 cell CPT | HT1080-NT tox | IL-1B inflam inh
COc1ccc(NC(=O)c2c(NCc3cccc(F)c3)sc3c2CCC3)c(OC)c1 | 10µM* | . | . | 13µM* | . | .
Cc1cc(C)cc(Oc2nc3ccccn3c(=O)c2/C=C(\C#N)C(=O)NC2CCS(=O)(=O)C2)c1 (configuration not stated) | 9.2µM* | ? | -10% | ? | -29% | 12
O=c1[nH]c(C2CCN(S(=O)(=O)/C=C/c3ccccc3)CC2)nc2c1nnn2Cc1ccc(F)cc1 | 18µM* | -26% | -12% | 21µM* | ? | -54*
O=C(c1ccc(C(F)(F)F)cc1)N1CCC(=O)N(C(COCc2ccccc2)Cc2ccccc2)CC1 (configuration not stated) | 21µM* | -20% | 2% | 21µM* | -3% | -55*
CCOC(=O)c1nnc(-c2cccs2)nc1Oc1ccccc1C(=O)OC | -28% | -3% | 2% | -23% | -2% | 26
Clc1ccc(CNc2cc(-c3ccccc3)nc3nncn23)cc1 | 13µM* | . | . | 16µM* | . | .
O=C(CSc1cn(CCNC(=O)c2ccccc2F)c2ccccc12)Nc1ccc(F)cc1 | 23µM* | . | . | 23µM* | . | .
CC(C)c1c(C(=O)NCC(C)(C)N2CCOCC2)cnn1-c1nccc(-c2ccccc2F)n1 | ? | . | . | -14%[9.04 µM] | . | .
O=C(CNc1cccc(S(=O)(=O)N2CCCC2)c1)Nc1ccc(F)cc1F | ? | -4% | 1% | ? | 0% | 12
O=[N+]([O-])c1ccc(N2CCN(CCOc3nonc3-c3ccccc3)CC2)c(Cl)c1 | ? | -14% | -6% | 29µM* | -4% | -4
COc1cccc(C(NC(C)=O)c2nc(-c3ccncc3)cs2)c1 (configuration not stated) | ? | 1% | . | -21% | 17% | 17
CC(OC(=O)C1CSC2(C)CCC(=O)N12)C(=O)Nc1ccc(F)cc1 (configuration not stated) | 0% | -1% | 4% | -13% | -1%[9.24 µM] | 5
Cc1ccc(CN(Cc2ccco2)C(=O)c2ccc(OCC(C)C)cc2)cc1 | 16µM* | . | . | ? | . | .
Cc1ccc2nc(C3CCCCC3)c(Cc3cccc(F)c3)n2c1 | ? | ? | . | ? | ? | -6
Cc1cc(C)n2c(=O)[nH]nc2c1 | 4% | 12% | -3% | -1% | 8% | 18
CCN1CCOC(=O)C1CC(=O)Nc1ccccc1C(F)(F)F (configuration not stated) | 3.7µM* | . | . | 3.3µM* | . | .
